PubChem BioAssay (NCATS)
Inconclusive results are not listed. Entries that show only a call come without a potency. Calls of active or inactive are those of the source. Calls come from the whole dose curve; as a rule, active = well fitted inhibition curve with a large enough effect; inconclusive = small, poorly fitted or top-dose-only effect; inactive = flat fitted curve, though single readings scatter.

Test system: SC27B
Assay: qHTS profiling for inhibitors of Plasmodium falciparum proliferation (AID 504749); note: nearly all actives have a fitted effect of over 60% in size
Conditions: P. falciparum in erythrocytes, SYBR Green DNA, 72 h; series mostly up to 28.7 µM
Procedure, shortened: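 Three-day growth assay of blood-stage parasites in erythrocytes (0.3% parasitemia, 2.5% hematocrit) at 37 C, 5% CO2, quantified by SYBR Green DNA staining after overnight detergent lysis.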

SMILES	Potency
FCOC(C(F)(F)F)C(F)(F)F	inactive
C=Cc1ccc(S(=O)(=O)O)cc1	inactive
CC12CCC(C[N+](C)(CCC[N+](C)(C)C)C1)C2(C)C (centres undefined)	inactive
CC1CC(OC(=O)C(O)c2ccccc2)CC(C)(C)C1 (centres undefined)	inactive
CC/C(=C(/CC)c1ccc(OP(=O)(O)O)cc1)c1ccc(OP(=O)(O)O)cc1	inactive
O=C(NNCNNC(=O)c1ccncc1)c1ccncc1	inactive
CC(C)c1ncc([N+](=O)[O-])n1C	inactive
CC(C)CCC[C@@H](C)[C@H]1CC[C@H]2[C@@H]3CC[C@@H]4C[C@H](O)CC[C@]4(C)[C@H]3CC[C@]12C	inactive
Cc1ccc(S(=O)(=O)NCl)cc1	inactive
CC(/C=C/C=C(\C)C(=O)O[C@@H]1O[C@H](CO[C@@H]2O[C@H](CO)[C@@H](O)[C@H](O)[C@H]2O)[C@@H](O)[C@H](O)[C@H]1O)=C\C=C\C=C(C)\C=C\C=C(/C)C(=O)O[C@@H]1O[C@H](CO[C@@H]2O[C@H](CO)[C@@H](O)[C@H](O)[C@H]2O)[C@@H](O)[C@H](O)[C@H]1O	inactive
CCCCCCCCCCCCCCCCCC(=O)OCC(C)O (centres undefined)	inactive
CC(C)(Oc1ccc(C2CCCc3ccccc32)cc1)C(=O)O (centres undefined)	inactive
CO	inactive
O=C(O)/C=C/C(=O)Nc1ccc(S(=O)(=O)Nc2nccs2)cc1	inactive
N[C@H](CC(=O)O)C(=O)O	inactive
CCCc1ccc(C(=O)O)cc1	inactive
O=S(=O)(O)CC(S)CS (centres undefined)	inactive
O=c1[nH]c(=O)n([C@H]2C[C@H](O)[C@@H](CO)O2)cc1/C=C/Br	inactive
CN[C@@H]1[C@H](O[C@H]2[C@H](O[C@H]3[C@H](O)[C@@H](O)[C@H](N=C(N)N)[C@@H](O)[C@@H]3N=C(N)N)O[C@@H](C)[C@]2(O)C=O)O[C@@H](CO)[C@H](O)[C@H]1O	inactive
